The target in this test is furin, P09958. Description: furin cleavage Z-score vs untreated control; higher = more cleavage, active = 3.5 or more, inactive = 1 or less, 8 variable residues between constant flanks. The essentials: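 Reactions of 0.01 ml ran for 7.5, 15 or 30 min in 50 mM HEPES pH 7.5 with CaCl2 and NaCl, at 1:10 enzyme:substrate. In them, purified furin acted on bead-held 8-mer peptides fused to a cDNA oligonucleotide. The cleavage Z-score was obtained by lowess-adjusting log sequencing counts of released DNA against furin-free reactions and scaling by median absolute deviation.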

The list shows a part of the results. No count for the full screen is at hand.

Chain of furin, P09958 (P09958 whole entry, the tested form may be a part): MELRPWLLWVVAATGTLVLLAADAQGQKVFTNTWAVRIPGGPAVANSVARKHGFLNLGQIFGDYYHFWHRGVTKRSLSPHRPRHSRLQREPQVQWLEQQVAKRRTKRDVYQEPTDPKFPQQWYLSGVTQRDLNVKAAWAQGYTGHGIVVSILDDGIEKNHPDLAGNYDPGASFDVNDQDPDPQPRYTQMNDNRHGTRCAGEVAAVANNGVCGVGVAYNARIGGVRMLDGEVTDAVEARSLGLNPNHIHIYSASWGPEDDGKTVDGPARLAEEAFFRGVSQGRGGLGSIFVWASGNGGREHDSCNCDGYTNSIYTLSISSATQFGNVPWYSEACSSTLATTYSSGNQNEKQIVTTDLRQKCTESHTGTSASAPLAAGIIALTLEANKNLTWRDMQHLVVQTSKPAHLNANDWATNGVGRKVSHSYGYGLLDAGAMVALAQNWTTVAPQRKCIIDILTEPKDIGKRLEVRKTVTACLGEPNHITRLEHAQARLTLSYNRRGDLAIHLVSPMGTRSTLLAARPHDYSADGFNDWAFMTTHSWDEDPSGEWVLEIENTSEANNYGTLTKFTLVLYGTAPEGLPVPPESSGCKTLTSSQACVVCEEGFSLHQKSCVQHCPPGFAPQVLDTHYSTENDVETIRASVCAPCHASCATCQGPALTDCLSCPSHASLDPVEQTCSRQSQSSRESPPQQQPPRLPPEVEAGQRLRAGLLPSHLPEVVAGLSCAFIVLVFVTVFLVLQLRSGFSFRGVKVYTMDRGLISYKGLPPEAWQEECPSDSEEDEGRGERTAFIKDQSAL

On to CATTPCSGKWAGNASASA [HC1914], for which the “furin cleavage Z-score” value is -1.59 (inactive) (7.5 min), 1.19 (15 min) and -1.38 (inactive) (30 min).
In the case of CAPPQPEYDLAGNASASA [HC1547], the “furin cleavage Z-score” value reads like this: (7.5 min) -0.102 (inactive); (15 min) 2.02; (30 min) -0.964 (inactive).
On the same counts, the results for CAVQARDLGPAGNASASA [FS-1874] are -2.04 (inactive), -0.417 (inactive) and -1.57 (inactive).
In the same order, the values of CAEVVTSTWCAGNASASA [HC2260] are -0.517 (inactive), 2.75 and 0.14 (inactive).
As for CARVRRAAAEAGNASASA [FS-2104], the “furin cleavage Z-score” value is 12.4 (active) (7.5 min), 11.6 (active) (15 min) and 8.72 (active) (30 min).
As for CARVRRRLDLAGNASASA [FS-2843], the “furin cleavage Z-score” value runs as follows: (7.5 min) 2.08; (15 min) 5.18 (active); (30 min) 6.19 (active).
With CAASKVKANLAGNASASA [HC1408], the “furin cleavage Z-score” value is, setting by setting: (7.5 min) 2.23; (15 min) 1.5; (30 min) -1.01 (inactive).
As to CARETRSARDAGNASASA [FS-186], the “furin cleavage Z-score” value (7.5 min) is 4.31 (active), the “furin cleavage Z-score” value (15 min) is 4.67 (active) and the “furin cleavage Z-score” value (30 min) is 5.64 (active).
With CARETRYVELAGNASASA [FS-2918], the “furin cleavage Z-score” value by setting is: (7.5 min) 0.274 (inactive); (15 min) 0.951 (inactive); (30 min) 1.86.
With CARETRSFTKAGNASASA [FS-1699], the “furin cleavage Z-score” value reads like this: (7.5 min) -0.268 (inactive); (15 min) -1.13 (inactive); (30 min) 0.163 (inactive).
Consider CAHKKRSARDAGNASASA [FS-1338], for which the “furin cleavage Z-score” value (7.5 min) is 9.15 (active), the “furin cleavage Z-score” value (15 min) was 11 (active) and the “furin cleavage Z-score” value (30 min) was 8.17 (active).
Take CAAYALDTEVAGNASASA [HC564]: the “furin cleavage Z-score” value by setting is: (7.5 min) -0.288 (inactive); (15 min) -0.347 (inactive); (30 min) 0.258 (inactive).
Turning to CAMEECSQALAGNASASA [HC1743], the “furin cleavage Z-score” value (7.5 min) worked out at 1.12, the “furin cleavage Z-score” value (15 min) is 0.147 (inactive) and the “furin cleavage Z-score” value (30 min) is 0.968 (inactive).
Consider CARTKRGWMWAGNASASA [FS-2828], for which the “furin cleavage Z-score” value is -0.833 (inactive) (7.5 min), 1.19 (15 min) and 3.46 (30 min).
Turning to CARTKRSWVWAGNASASA [FS-2613], the “furin cleavage Z-score” value (7.5 min) came to 2.5, the “furin cleavage Z-score” value (15 min) is 3.65 (active) and the “furin cleavage Z-score” value (30 min) was 6.25 (active).
On the same counts, the results for CARTRRISQTAGNASASA [FS-2468] are -0.0765 (inactive), 0.134 (inactive) and 0.486 (inactive).
As for CADTEVVTSTAGNASASA [HC2298], the “furin cleavage Z-score” value (7.5 min) was -0.856 (inactive), the “furin cleavage Z-score” value (15 min) is -0.105 (inactive) and the “furin cleavage Z-score” value (30 min) is -0.202 (inactive).
Consider CARTKRHRSTAGNASASA [FS-2829], for which the “furin cleavage Z-score” value is 2.1 (7.5 min), 4.17 (active) (15 min) and 5.45 (active) (30 min).
Regarding CARTRRSWVWAGNASASA [FS-2385], the “furin cleavage Z-score” value is, setting by setting: (7.5 min) 0.299 (inactive); (15 min) -0.875 (inactive); (30 min) 3.19.
Take CARTKKSSVQAGNASASA [FS-1841]: the “furin cleavage Z-score” value by setting is: (7.5 min) 0.0621 (inactive); (15 min) -0.697 (inactive); (30 min) -0.462 (inactive).
As for CARTKRSSTTAGNASASA [FS-3108], the “furin cleavage Z-score” value by setting is: (7.5 min) 6.96 (active); (15 min) 8.23 (active); (30 min) 7.55 (active).
Regarding CAPSKRGNSTAGNASASA [FS-2877], the “furin cleavage Z-score” value (7.5 min) was -0.745 (inactive), the “furin cleavage Z-score” value (15 min) is -0.0005 (inactive) and the “furin cleavage Z-score” value (30 min) is 0.164 (inactive).
In the same order, the values of CARACRGVTTAGNASASA [FS-2880] are 0.00727 (inactive), -0.299 (inactive) and 0.871 (inactive).
For CARTKRFSHTAGNASASA [FS-2827], the “furin cleavage Z-score” value was 1.99 (7.5 min), 3.53 (active) (15 min) and 5.48 (active) (30 min).
For CATEECSQHLAGNASASA [HC1678], the “furin cleavage Z-score” value reads like this: (7.5 min) -0.115 (inactive); (15 min) 0.32 (inactive); (30 min) 0.469 (inactive).
For CAVVCYSMSYAGNASASA [HC97], the “furin cleavage Z-score” value was -0.487 (inactive) (7.5 min), -0.359 (inactive) (15 min) and 1.4 (30 min).
On to CAEVVMSTWVAGNASASA [HC128], for which the “furin cleavage Z-score” value was -0.73 (inactive) (7.5 min), -0.446 (inactive) (15 min) and -0.0354 (inactive) (30 min).
As for CAFRIRTIRSAGNASASA [FS-772], the “furin cleavage Z-score” value (7.5 min) was 12.7 (active), the “furin cleavage Z-score” value (15 min) is 13.4 (active) and the “furin cleavage Z-score” value (30 min) was 9.8 (active).
In the same order, the values of CASRYRFVRSAGNASASA [FS-1090] are 10.3 (active), 8.88 (active) and 7.53 (active).
CASRYRFIRSAGNASASA [FS-1089]: the “furin cleavage Z-score” value was 9.42 (active) (7.5 min), 10.5 (active) (15 min) and 7.95 (active) (30 min).
CATPEDFVRSAGNASASA [FS-920]: the “furin cleavage Z-score” value (7.5 min) is -0.0484 (inactive), the “furin cleavage Z-score” value (15 min) is -0.138 (inactive) and the “furin cleavage Z-score” value (30 min) was -0.221 (inactive).
As to CAFVCCSMSYAGNASASA [HC1987], the “furin cleavage Z-score” value is, setting by setting: (7.5 min) 1.81; (15 min) -0.389 (inactive); (30 min) -0.812 (inactive).
Consider CAEVVTSTWLAGNASASA [HC2245], for which the “furin cleavage Z-score” value by setting is: (7.5 min) 0.791 (inactive); (15 min) 0.0846 (inactive); (30 min) 0.0471 (inactive).
On the same counts, the results for CAEMEECSQHAGNASASA [HC1014] are -0.42 (inactive), 0.366 (inactive) and 1.51.
For the sequence CARPRRMTPFAGNASASA [FS-2744], the “furin cleavage Z-score” value is 2.59 (7.5 min), 4.44 (active) (15 min) and 4.82 (active) (30 min).
Regarding CARPRREAPFAGNASASA [FS-2742], the “furin cleavage Z-score” value was 9.78 (active) (7.5 min), 10.3 (active) (15 min) and 8.49 (active) (30 min).
As to CAPPCKPLLRAGNASASA [HC1228], the “furin cleavage Z-score” value was 0.659 (inactive) (7.5 min), 0.392 (inactive) (15 min) and 0.118 (inactive) (30 min).
With CAEVSTSTWVAGNASASA [HC2197], the “furin cleavage Z-score” value is, setting by setting: (7.5 min) -0.613 (inactive); (15 min) 0.268 (inactive); (30 min) -1.55 (inactive).
As to CATTWCSGSWAGNASASA [HC1868], the “furin cleavage Z-score” value was -0.625 (inactive) (7.5 min), -0.0771 (inactive) (15 min) and -0.259 (inactive) (30 min).
As for CAVVCCSGSYAGNASASA [HC2056], the “furin cleavage Z-score” value is -1.92 (inactive) (7.5 min), -0.697 (inactive) (15 min) and -1.32 (inactive) (30 min).
In the same order, the values of CAKKGRNRRTAGNASASA [FS-935] are 9.29 (active), 8.34 (active) and 7.42 (active).
Turning to CAVTSRSFRTAGNASASA [FS-894], the “furin cleavage Z-score” value by setting is: (7.5 min) 1.05; (15 min) -0.0745 (inactive); (30 min) -0.661 (inactive).
Regarding CALNGREHRSAGNASASA [FS-353], the “furin cleavage Z-score” value is, setting by setting: (7.5 min) 0.641 (inactive); (15 min) -0.584 (inactive); (30 min) -0.522 (inactive).
As to CAKKGRGKRTAGNASASA [FS-41], the “furin cleavage Z-score” value is 6.83 (active) (7.5 min), 9.38 (active) (15 min) and 6.62 (active) (30 min).
For CALNGRCRRTAGNASASA [FS-134], the “furin cleavage Z-score” value reads like this: (7.5 min) 6.57 (active); (15 min) 6.93 (active); (30 min) 8.18 (active).
For CAPKGRGKRRAGNASASA [FS-1241], the “furin cleavage Z-score” value was 3.48 (7.5 min), 3.42 (15 min) and 4.16 (active) (30 min).

The record behind these values is the supplement of paper PMC3545927.
